GPR151 ag – human GPR151 activation; Q8TDV0; 650,000 compounds, 1% hits; PathHunter beta-arrestin GPR151 cells, luminescence; AID 1508602; activation, % at 11.2 µM; in the data active means activation above about 4.9%
MITF inh – human MITF inhibition, primary screen | O75030 | inhibition, % at 2.6 µM | 650,000 compounds, 0.91% hits | AID 1259374 | AlphaScreen MITF homodimerization, bead proximity signal; in the data active means inhibition above about 50%
FBW7 activator – human FBW7 E3 ligase activation, primary screen. 650,000 compounds, 0.13% hits. AID 1259310. normalized activity (activation), % at 26.1 µM. AlphaScreen FBW7–phospho-cyclin E peptide binding, activator screen. Q969H0; in the data active means normalized activity above about 1.9%;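 further: purified mutant Fbw7 with reduced substrate affinity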
TEAD-YAP inh – TEAD-YAP interaction inhibition; 640,000 compounds, 1.4% hits; AID 1259422; inhibition, % at 9.12 µM; HEK-TIYL cells, TEAD-Gal4/YAP UAS-luciferase luminescence; in the data active means inhibition above about 32%
GPR151 confirm – confirmation of human GPR151 activators; 6,700 tested, under 10 active; AID 1508609; activation, % at 11.2 µM; shares compounds with GPR151 ag; GPR151 PathHunter beta-arrestin cells, luminescence, 90 min; % of EA-reagent control over plate median;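 active means mean percent activation across replicates above the confirmation screen cutoff of 4.91%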
GPR119 counter – GPR119 activation, counter-screen for GPR151 activators. shares compounds with GPR151 ag. GPR119 PathHunter beta-arrestin cells, luminescence, 90 min; 0 = compound-well median, 100 = enzyme-acceptor control. activation, % at 11.2 µM. 6,700 compounds, 0.3% hits. AID 1508611;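 active means mean percent activation in the counterscreen above 29.09%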;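 further: counterscreen on off-target GPR119 to flag nonselective hits from the GPR151 activator screen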
Target sequence (Q8TDV5 whole entry, looked up): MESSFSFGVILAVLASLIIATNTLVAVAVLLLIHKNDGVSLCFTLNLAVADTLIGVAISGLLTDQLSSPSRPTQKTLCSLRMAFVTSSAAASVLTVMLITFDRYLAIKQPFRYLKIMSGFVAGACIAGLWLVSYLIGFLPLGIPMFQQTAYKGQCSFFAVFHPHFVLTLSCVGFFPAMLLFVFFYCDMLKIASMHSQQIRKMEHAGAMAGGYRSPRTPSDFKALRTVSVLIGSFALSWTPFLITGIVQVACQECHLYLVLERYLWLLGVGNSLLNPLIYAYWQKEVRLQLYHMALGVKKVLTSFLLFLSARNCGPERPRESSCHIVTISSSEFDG
Large screens that a line does not name were inactive (follow-up assays come after a bar, where shown); ! = a repeat was not active. Most compounds without a hit are left out; they make up all but 3.5% or so of the library.

O=C(O)c1ccc(Nn2c(=S)[nH]c3ccccc3c2=O)cc1	GPR151 ag 5.0 | GPR151 confirm inactive | GPR119 counter inactive
Cc1cccc(CNC2CCN(c3ccc(C(=O)N4CCCC(O)C4)cc3)CC2)n1 (stereo unspecified)	GPR151 ag 6.7 | GPR151 confirm inactive | GPR119 counter inactive
CN1CCN(c2cc(-c3cn[nH]c3)ccc2NC(=O)Cc2cccc(Cl)c2)CC1	GPR151 ag 5.2 | GPR151 confirm 6.6 | GPR119 counter 54
O=C(Nc1ccc([N+](=O)[O-])cc1)/C(=C/c1ccccc1)NC(=O)c1ccccc1	GPR151 ag 7.3 | GPR151 confirm inactive | GPR119 counter inactive
Cc1cc(NCCCN2CCCC2=O)nc(N2CCc3ccccc3C2)n1	none
Cc1ncc2c(NCCc3ccccc3)nc3ccccc3n12	none
O=C(/C=C/c1ccc(OCc2ccccc2)cc1)NCc1ccco1	GPR151 ag 8.0 | GPR151 confirm inactive | GPR119 counter inactive
Cc1cc(C)c2c(n1)sc1c2ncn2c3ccccc3nc12	none
O=C(NC1CC1)c1cncc(-c2cccs2)c1	none
COC(=O)[C@@H]1CCCN1Cc1ccc2c(c1)CN(Cc1ccccc1)CCO2	none
CCn1c(C2COc3ccccc3O2)nc2ccc(-c3ccncc3)cc21 (stereo unspecified)	none
Cc1nnc(SCC(=O)Nc2nc(-c3ccc(Cl)cc3)ns2)s1	GPR151 ag 5.2 | GPR151 confirm inactive | GPR119 counter inactive
CCOC(=O)c1c(NC(=O)CSc2nnc(CNC(=O)c3ccc(OC)cc3)n2-c2ccc([N+](=O)[O-])cc2)sc2c1CCCCC2	GPR151 ag 5.9 | GPR151 confirm inactive | GPR119 counter inactive
O=C(CCCOc1ccc(Cl)cc1Cl)Nc1ccc2c(c1)COC2=O	none
CC(C)(C)c1nnc(NC(=O)c2cccnc2Cl)s1	none
S=C(NCCc1ccccc1)NCC(c1cccnc1)N1CCOCC1 (stereo unspecified)	GPR151 ag 9.3 | GPR151 confirm inactive | GPR119 counter inactive
COc1ccc(CNC(=O)CCCn2c(=O)[nH]c3ccccc3c2=O)cc1	GPR151 ag 7.0 | GPR151 confirm inactive | GPR119 counter inactive
NC[C@H]1O[C@H](O[C@H]2[C@H](O)[C@@H](O[C@H]3O[C@H](CO)[C@@H](O)[C@H](N)[C@H]3O)[C@H](N)C[C@@H]2N)[C@H](N)C[C@@H]1O	GPR151 ag 23.8! | GPR151 confirm inactive | GPR119 counter inactive
COc1cccc(OCCCOc2cccc3ccc(C)nc23)c1	GPR151 ag 5.4 | GPR151 confirm inactive | GPR119 counter inactive
COc1cccc(NC(=O)c2cc(=O)c3ccccc3o2)c1	GPR151 ag 4.9 | GPR151 confirm inactive | GPR119 counter inactive
CC(C)(C)C(=O)C[n+]1cnn(CC(=O)c2ccccc2)c1 (tested in a mixture with another compound)	none
COc1ccc(C2NC(C(=O)O)C3C(=O)N(c4ccc(F)cc4)C(=O)C23)c(OC)c1 (stereo unspecified)	none
COC(=O)c1ccc(Nc2nnc(Cc3ccc(Cl)cc3)c(=O)[nH]2)cc1	none
CCCC(=O)Nc1nn2c(-c3cccc(OC)c3)nnc2s1	GPR151 ag 5.2 | GPR151 confirm inactive | GPR119 counter inactive
CCOC(=O)c1ccccc1NC(=O)c1cn(-c2ccc(F)cc2F)c(=O)c2ccccc12	GPR151 ag 6.7 | GPR151 confirm inactive | GPR119 counter inactive
Cc1cc(C)n2nc(C(=O)N/N=C/c3cc([N+](=O)[O-])ccc3O)nc2n1	GPR151 ag 5.8 | GPR151 confirm inactive | GPR119 counter inactive
COc1ccc2c(c1)c1c(n2Cc2ccccc2)CCCC1	none
CNC(=O)/C=C/c1cccc(C(F)(F)F)c1	GPR151 ag 6.1 | GPR151 confirm inactive | GPR119 counter inactive
COC(=O)CSc1nnc(COc2ccccc2OC)n1C	GPR151 ag 5.3 | GPR151 confirm inactive | GPR119 counter inactive
CC1=CN2C(=N)/C(=C/c3cc(C)n(-c4ccccc4F)c3C)C(=O)N=C2S1	none
COC(=O)C1=C(C)N=c2s/c(=C/c3ccc(Cl)cc3)c(=O)n2C1c1ccc(OC(C)=O)cc1 (stereo unspecified)	none
COc1cccc(CN2CCN(S(=O)(=O)c3ccccc3)CC2)c1OC	none
COc1ccc(O)c(/C=N/NC(=O)c2cc([N+](=O)[O-])cc([N+](=O)[O-])c2)c1	GPR151 ag 7.0 | GPR151 confirm inactive | GPR119 counter inactive

Assay outcomes as filed in PubChem BioAssay.
